Experimental data: PubChem BioAssay (NCI)
About 83,000 compounds went through this panel and 20% of them were active in at least one assay; those are over-represented in the sample as a whole.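 Method: cells in 96-well plates; compound added at one concentration; 48 h incubation; percent growth measured; values under 10 scored active.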 Activity calls are given as the source filed them.

How the values were obtained:
Test in all cases: NCI-60 one-dose screen, 48 h (100 = growth as untreated, 0 = no growth, -100 = all killed)
Details in all cases: 10 µM unless noted
SK-MEL-2 melanoma = system: SK-MEL-2 melanoma
EKVX NSCLC = system: EKVX NSCLC
SN12C renal = system: SN12C renal
UO-31 renal = system: UO-31 renal
TK-10 renal = system: TK-10 renal
ACHN renal = system: ACHN renal
A498 renal = system: A498 renal
CCRF-CEM leukemia = system: CCRF-CEM leukemia
MOLT-4 leukemia = system: MOLT-4 leukemia
SR leukemia = system: SR leukemia
RPMI-8226 leukemia = system: RPMI-8226 leukemia
OVCAR-8 ovarian = system: OVCAR-8 ovarian
OVCAR-5 ovarian = system: OVCAR-5 ovarian
OVCAR-4 ovarian = system: OVCAR-4 ovarian
SK-OV-3 ovarian = system: SK-OV-3 ovarian
IGROV1 ovarian = system: IGROV1 ovarian
HS 578T breast = system: HS 578T breast
NCI/ADR-RES ovarian = system: NCI/ADR-RES ovarian
T-47D breast = system: T-47D breast
OVCAR-3 ovarian = system: OVCAR-3 ovarian

Measured: growth

NC(=N\N=C\c1ccccc1O)/C(N)=N/N=C/c1ccccc1O
inactive: SK-MEL-2 melanoma 94.8% | EKVX NSCLC 88.5% | SN12C renal 90.8% | UO-31 renal 70.2% | TK-10 renal 92.5% | ACHN renal 74.9% | A498 renal 79% | CCRF-CEM leukemia 80.1% | MOLT-4 leukemia 68.3% | SR leukemia 71.2% | RPMI-8226 leukemia 61.1% | OVCAR-8 ovarian 81.3% | OVCAR-5 ovarian 96.7% | SK-OV-3 ovarian 92.4% | IGROV1 ovarian 97.8% | HS 578T breast 68.8% | NCI/ADR-RES ovarian 83.3% | T-47D breast 64%
active: OVCAR-4 ovarian 6.53%

O=c1c2ccccc2oc2ccc(OCCCCCCN3CCCCCC3)cc12
active: MOLT-4 leukemia 6.07% | SR leukemia 1.08%
inactive: SK-MEL-2 melanoma 76.9% | EKVX NSCLC 62.8% | SN12C renal 55% | UO-31 renal 41.8% | TK-10 renal 66.3% | ACHN renal 65.7% | A498 renal 70.2% | CCRF-CEM leukemia 43.3% | RPMI-8226 leukemia 13.3% | OVCAR-8 ovarian 50.3% | OVCAR-5 ovarian 58.9% | OVCAR-4 ovarian 46.6% | SK-OV-3 ovarian 72.4% | IGROV1 ovarian 46.2% | HS 578T breast 81.9% | NCI/ADR-RES ovarian 54.2% | T-47D breast 21.5%

C=C1C(=O)O[C@H]2[C@H]1CC/C(COC(=O)c1cc3ccccc3o1)=C\CC[C@@]1(C)O[C@@H]21
active: SK-MEL-2 melanoma -34.7% | EKVX NSCLC -26.4% | SN12C renal -1.94% | UO-31 renal 3.76% | ACHN renal 7.04% | CCRF-CEM leukemia 1.96% | MOLT-4 leukemia -9.79% | SR leukemia -1.95% | RPMI-8226 leukemia -23.7% | OVCAR-8 ovarian -12.6% | OVCAR-5 ovarian -18.8% | OVCAR-4 ovarian -10.5% | IGROV1 ovarian -40.1% | HS 578T breast -4.65% | T-47D breast -48%
inactive: TK-10 renal 39.2% | A498 renal 103% | SK-OV-3 ovarian 97.2% | NCI/ADR-RES ovarian 14.2%

C=C(C)[C@@H]1CCC=C2CC[C@]3(C)[C@H](CC[C@@H]4[C@@]5(C)CCCNC(C)(C)[C@@H]5CC[C@]43C)[C@H]21
active: MOLT-4 leukemia 0.148% | SR leukemia -25.7% | RPMI-8226 leukemia -11.9% | OVCAR-8 ovarian 3.48%
inactive: SK-MEL-2 melanoma 77.9% | EKVX NSCLC 94.6% | SN12C renal 65.2% | UO-31 renal 75.4% | TK-10 renal 104% | ACHN renal 78.7% | A498 renal 101% | CCRF-CEM leukemia 40.1% | OVCAR-5 ovarian 56.4% | OVCAR-4 ovarian 36.7% | SK-OV-3 ovarian 112% | IGROV1 ovarian 23.5% | HS 578T breast 97.2% | NCI/ADR-RES ovarian 55.1% | T-47D breast 60.2%

C=C1C(=O)O[C@H]2[C@H]1CC/C(C=Nc1c(N)cc(F)cc1Br)=C\CC[C@@]1(C)O[C@@H]21
inactive: SK-MEL-2 melanoma 86.7% | EKVX NSCLC 75.2% | SN12C renal 76.1% | UO-31 renal 53.5% | TK-10 renal 81.7% | ACHN renal 63.4% | A498 renal 119% | MOLT-4 leukemia 45.9% | SR leukemia 21.3% | RPMI-8226 leukemia 12.8% | OVCAR-8 ovarian 78.4% | OVCAR-5 ovarian 103% | OVCAR-4 ovarian 105% | SK-OV-3 ovarian 87.3% | IGROV1 ovarian 60.4% | OVCAR-3 ovarian 50.9% | HS 578T breast 90.2% | T-47D breast 50%
active: CCRF-CEM leukemia 7.71%

CCOC(=O)c1c(C(F)(F)F)n([O-])c2ccc(Cl)cc2[n+]1=O
active: SK-MEL-2 melanoma -57.2% | EKVX NSCLC -8.8% | SN12C renal -21.4% | UO-31 renal -44.3% | TK-10 renal -92.7% | ACHN renal -97.8% | A498 renal -76.4% | CCRF-CEM leukemia -45.7% | MOLT-4 leukemia -48.5% | SR leukemia -33.6% | RPMI-8226 leukemia -69.8% | OVCAR-8 ovarian -42.6% | OVCAR-5 ovarian -27.8% | OVCAR-4 ovarian -35.3% | IGROV1 ovarian -30.3% | NCI/ADR-RES ovarian 8.49% | T-47D breast -53%
inactive: SK-OV-3 ovarian 66.6% | HS 578T breast 13.8%

NC[C@@H]1CCN(c2cc3c(cc2F)c(=O)n(N)c(=O)n3Cc2ccc(-c3ccccc3)cc2)C1
active: SR leukemia -26.7%
inactive: SK-MEL-2 melanoma 94.4% | EKVX NSCLC 85.3% | SN12C renal 87.3% | UO-31 renal 69.7% | TK-10 renal 94.7% | ACHN renal 95.3% | A498 renal 90.3% | CCRF-CEM leukemia 55.4% | MOLT-4 leukemia 50.4% | RPMI-8226 leukemia 65.2% | OVCAR-5 ovarian 111% | OVCAR-4 ovarian 97.4% | SK-OV-3 ovarian 84.6% | IGROV1 ovarian 91.9% | OVCAR-3 ovarian 96.4% | HS 578T breast 82.9% | NCI/ADR-RES ovarian 95.5% | T-47D breast 89%

CCCCCCCCCCCCCC1=NCC[N+]1(CCO)Cc1ccccc1 (centres undefined)
active: SK-MEL-2 melanoma -61.7% | EKVX NSCLC -79.5% | SN12C renal -84.3% | UO-31 renal -86.1% | TK-10 renal -85.4% | ACHN renal -98% | CCRF-CEM leukemia -49.5% | MOLT-4 leukemia -58.1% | SR leukemia -50.7% | RPMI-8226 leukemia -47.2% | OVCAR-5 ovarian -15% | OVCAR-4 ovarian -28.5% | IGROV1 ovarian -72.6% | OVCAR-3 ovarian -86.9% | HS 578T breast -36.5% | NCI/ADR-RES ovarian -60.1% | T-47D breast -72.8%
inactive: A498 renal 54.2% | SK-OV-3 ovarian 48.8%

CC1CCCN(CCCCCOc2ccc3oc4ccccc4c(=O)c3c2)C1 (centres undefined)
inactive: SK-MEL-2 melanoma 82.3% | EKVX NSCLC 84% | SN12C renal 64.3% | UO-31 renal 61.2% | TK-10 renal 82.3% | ACHN renal 98.9% | A498 renal 75.9% | CCRF-CEM leukemia 70.9% | MOLT-4 leukemia 49% | SR leukemia 36.4% | RPMI-8226 leukemia 50.7% | OVCAR-5 ovarian 79.4% | OVCAR-4 ovarian 83.1% | SK-OV-3 ovarian 99.7% | IGROV1 ovarian 67.3% | OVCAR-3 ovarian 77.9% | HS 578T breast 77.8% | NCI/ADR-RES ovarian 73.3% | T-47D breast 65.4%

CCOC(=O)c1cnn(-c2nc(-c3ccc(F)cc3)c(C#N)c(N3CCOCC3)n2)c1N
inactive: SK-MEL-2 melanoma 90% | EKVX NSCLC 92.9% | SN12C renal 93.9% | UO-31 renal 74.1% | TK-10 renal 64% | ACHN renal 95.7% | A498 renal 71.3% | CCRF-CEM leukemia 92.8% | MOLT-4 leukemia 90.4% | SR leukemia 81.9% | RPMI-8226 leukemia 103% | OVCAR-5 ovarian 95% | OVCAR-4 ovarian 101% | SK-OV-3 ovarian 101% | IGROV1 ovarian 102% | OVCAR-3 ovarian 113% | HS 578T breast 103% | NCI/ADR-RES ovarian 96.7% | T-47D breast 83.9%

CN1CCN(C(=O)[C@@]2(C)CC[C@]3(C)CC[C@]4(C)C(=CC[C@@H]5[C@@]6(C)CC[C@H](OC(=O)c7cccnc7)C(C)(C)[C@@H]6CC[C@]54C)[C@@H]3C2)CC1
inactive: SK-MEL-2 melanoma 101% | EKVX NSCLC 76.3% | SN12C renal 80.4% | UO-31 renal 74.1% | TK-10 renal 116% | ACHN renal 77.7% | A498 renal 92.1% | MOLT-4 leukemia 31.9% | OVCAR-5 ovarian 78.7% | OVCAR-4 ovarian 35.2% | SK-OV-3 ovarian 79.3% | IGROV1 ovarian 88.2% | OVCAR-3 ovarian 80.9% | HS 578T breast 76.8% | NCI/ADR-RES ovarian 77.6% | T-47D breast 57.6%
active: CCRF-CEM leukemia 1.45% | SR leukemia -26.9% | RPMI-8226 leukemia 6.97%

CCOC(=O)C1=C(C)n2nc(CC#N)c(C#N)c2NC1c1ccc(Cl)cc1 (centres undefined)
inactive: SK-MEL-2 melanoma 105% | EKVX NSCLC 89% | SN12C renal 96.6% | UO-31 renal 73.3% | TK-10 renal 123% | ACHN renal 90.8% | A498 renal 98.6% | CCRF-CEM leukemia 96.4% | MOLT-4 leukemia 104% | SR leukemia 101% | RPMI-8226 leukemia 101% | OVCAR-5 ovarian 103% | OVCAR-4 ovarian 99.3% | SK-OV-3 ovarian 105% | IGROV1 ovarian 84.1% | OVCAR-3 ovarian 89.3% | HS 578T breast 106% | NCI/ADR-RES ovarian 91.9% | T-47D breast 110%

N#Cc1ccc(N2Cc3cc(Cl)ccc3OC3=C2C(=O)N(Cc2ccc(F)cc2)C3=O)cc1
inactive: EKVX NSCLC 37.4% | A498 renal 120% | SK-OV-3 ovarian 102% | HS 578T breast 27% | NCI/ADR-RES ovarian 10.1%
active: SK-MEL-2 melanoma -46.5% | SN12C renal -24.9% | UO-31 renal -85.7% | TK-10 renal -79.4% | ACHN renal -92.9% | CCRF-CEM leukemia -20% | MOLT-4 leukemia -34.5% | SR leukemia -33.5% | RPMI-8226 leukemia -21.8% | OVCAR-5 ovarian -1.59% | OVCAR-4 ovarian -25.8% | IGROV1 ovarian -5.53% | OVCAR-3 ovarian -89% | T-47D breast -70.3%

CNc1cccc2c1C(=O)c1cccc(N)c1C2=O
inactive: SK-MEL-2 melanoma 63.7% | EKVX NSCLC 37.9% | SN12C renal 91% | UO-31 renal 62.1% | TK-10 renal 25.8% | ACHN renal 72.2% | A498 renal 65% | CCRF-CEM leukemia 20.5% | MOLT-4 leukemia 29.4% | RPMI-8226 leukemia 38.9% | OVCAR-5 ovarian 73.8% | OVCAR-4 ovarian 57.6% | SK-OV-3 ovarian 60.5% | IGROV1 ovarian 67.5% | OVCAR-3 ovarian 32.2% | HS 578T breast 19.4% | NCI/ADR-RES ovarian 85% | T-47D breast 45.9%
active: SR leukemia 9.01%

C#CC[C@@H]1C[C@]2(C)[C@H]3CC[C@@H]4[C@H]5[C@H](C(=C)C)CC[C@]5(C(=O)O)CC[C@@]4(C)[C@]3(C)CC[C@H]2C(C)(C)[C@H]1O
inactive: SK-MEL-2 melanoma 80.3% | EKVX NSCLC 55.4% | SN12C renal 39.3% | UO-31 renal 23.5% | TK-10 renal 85.7% | A498 renal 82.7% | CCRF-CEM leukemia 34.1% | MOLT-4 leukemia 26.8% | SR leukemia 45.5% | RPMI-8226 leukemia 24.1% | OVCAR-5 ovarian 95.7% | SK-OV-3 ovarian 74.3% | IGROV1 ovarian 60.2% | HS 578T breast 33.4% | NCI/ADR-RES ovarian 44% | T-47D breast 51.1%
active: ACHN renal 6.77% | OVCAR-4 ovarian -18.7% | OVCAR-3 ovarian -33.5%

O=C(CCc1nnc2sc(OCc3ccccc3)nn12)c1nc2ccc([N+](=O)[O-])cc2[nH]1
inactive: SK-MEL-2 melanoma 95.6% | EKVX NSCLC 89.3% | SN12C renal 106% | UO-31 renal 67.2% | TK-10 renal 131% | ACHN renal 97% | A498 renal 111% | CCRF-CEM leukemia 104% | MOLT-4 leukemia 95.4% | SR leukemia 84.1% | RPMI-8226 leukemia 106% | OVCAR-5 ovarian 103% | OVCAR-4 ovarian 102% | SK-OV-3 ovarian 77.3% | IGROV1 ovarian 93.8% | OVCAR-3 ovarian 96.4% | HS 578T breast 88.2% | NCI/ADR-RES ovarian 99% | T-47D breast 97.7%
